Molecules are shown by their SMILES. Activity calls are given as the source filed them.

In experiment [1] the test system is PRMT1 (protein arginine N-methyltransferase 1). Put plainly: small molecules binding arginine methyltransferase PRMT1 – biochemical, small-molecule microarray, 635 nm fluorescence, primary screen (AID 1088).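 Further: binding of Prmt1 protein to compounds spotted on small-molecule microarray slides.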 The following applies: higher = more signal.
Experiment [2] can be described thus: growth effects on S. cerevisiae YJM789 – YJM789 clinical isolate, OD600, 24 h, basal, primary screen (AID 1089).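 Further: growth of clinical yeast isolate S. cerevisiae YJM 789 seeded 1000 cells per well; test concentration not given here.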 The following applies: higher = more signal, called active from +8 up or from −8 down.
Experiment [3] is described as follows: S. pombe growth modifiers, basal conditions – strain 972, OD600, 24 h, no modulator, primary screen (AID 1090).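 Further: basal condition with compound alone and no growth modifier present; test concentration not given here.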 The following applies: S. pombe 972 growth, higher = more signal, called active from +8 up or from −8 down.
A short description of experiment [4]: budding yeast growth modifiers under rapamycin – strain BY4716, OD600, 96 h, primary screen (AID 1091). Further: test concentration not given here. The following applies: S. cerevisiae BY4716 + rapamycin, higher = more signal, called active from +8 up or from −8 down.
The target of experiment [5] is Torsin-1A-interacting protein 2 (Homo sapiens) (UniProt Q8NFQ8). Nature of the experiment: small molecules binding lysate-expressed LULL1 – cell lysate, human LULL1 lysate, 635/667 nm fluorescence, primary screen (AID 1092).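 Further: probe is lysate of COS7 cells overexpressing human LULL1; score merges per-feature 667 nm fluorescence with signal-to-noise.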 The following applies: small-molecule microarray, hLULL1 lysate binding, 635 nm fluorescence; higher = more signal.
Experiment [6] in a line: optical density change of DRC41 E. coli – strain DRC41, OD650, 24 h, E. coli filamentation project, primary screen (AID 1093).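 Further: MC1000 strain lacking acrAB efflux and sulA so SOS filamentation is blocked; test concentration not given here.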 The following applies: E. coli DRC41 growth, higher = more signal, called active from +8 up or from −8 down.
Experiment [7] in a line: probe aLefty2 binding to arrayed compounds – biochemical, biotinylated probe, 635/667 nm fluorescence, primary screen (AID 1094).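 Further: score merges spot fluorescence near 667 nm with spot signal-to-noise ratio.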 The following applies: small-molecule microarray, higher = more signal.
Experiment [8] relates to Noggin (protein binding on small-molecule microarray). Put plainly: small molecules binding Noggin protein – biochemical, 635/667 nm fluorescence, primary screen (AID 1095).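 Further: score merges 667 nm feature fluorescence with signal to noise over triplicate slides.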 The following applies: 635 nm fluorescence, higher = more signal.
Experiment [9] addresses Neurogenic locus notch homolog protein 3 (Homo sapiens) (UniProt Q9UM47). Put plainly: small molecules binding NOTCH3 protein – biochemical, 635/667 nm fluorescence, primary screen (AID 1096). The following applies: small-molecule microarray, 635 nm fluorescence, higher = more signal.
Experiment [10] is described as follows: probe aEGFR binding to arrayed compounds – biochemical, biotinylated probe, 635/667 nm fluorescence, primary screen (AID 1097).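 Further: probe is a biotinylated anti-EGFR antibody binding compounds printed on slides; score combines fluorescence near 667 nm and signal to noise of each spot.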 The following applies: small-molecule microarray, higher = more signal.
Experiment [11] concerns Plasmodium falciparum Sir2 (PF13_0152, Sir2A). Put plainly: Plasmodium falciparum Sir2A binding compounds – biochemical, small-molecule microarray, 635 nm fluorescence, primary screen (AID 1098).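 Further: score merges spot fluorescence intensity with its signal-to-noise ratio.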 The following applies: fluorescence 635 nm, higher = more signal.
Experiment [12] in a line: probe aDKK1 binding to arrayed compounds – biochemical, biotinylated probe, 635/667 nm fluorescence, primary screen (AID 1099).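 Further: score merges 667nm spot fluorescence with signal to noise across triplicate slides; reference of the scale not given here.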 The following applies: small-molecule microarray, higher = more signal.
Experiment [13] in a line: probe aCHRDL2 binding to arrayed compounds – biochemical, biotinylated probe, 635/667 nm fluorescence, primary screen (AID 1100). The following applies: small-molecule microarray, higher = more signal.
Experiment [14] in a line: change in splice reporter luminescence, either direction, cell-based, HEK293, spliceosome inhibition project, primary screen (AID 1101).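 Further: HEK293 cells carrying a splicing-competent luciferase reporter gene; test concentration not given here.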 The following applies: HEK293 splicing luciferase reporter, 24 h, higher = more signal, called active from +8 up or from −8 down.
Experiment [15] has as its target Fibroblast growth factor 10 (Homo sapiens) (UniProt O15520). Nature of the experiment: compounds binding fibroblast growth factor 10 – biochemical, small-molecule microarray, 635 nm fluorescence, primary screen (AID 1102). The following applies: FGF10 binding, fluorescence 635 nm, higher = more signal.
Experiment [16] relates to glycogen synthase kinase-3 (GSK3A per assay name; protocol says GSK3B). Put plainly: compounds binding glycogen synthase kinase-3 – biochemical, small-molecule microarray, 635 nm fluorescence, GSK3A, primary screen (AID 1103). Further: the record names both GSK3A and GSK3B. The following applies: fluorescence 635 nm, higher = more signal.
The target of experiment [17] is Epidermal growth factor receptor (Homo sapiens) (UniProt P00533). Nature of the experiment: compounds binding epidermal growth factor receptor – biochemical, small-molecule microarray, 635 nm fluorescence, primary screen (AID 1104).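 Further: score merges 667 nm emission intensity with spot signal to noise over triplicate slides.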 The following applies: EGFR binding, higher = more signal.
Experiment [18] addresses Follistatin-related protein 3 (Homo sapiens) (UniProt O95633). Nature of the experiment: compounds binding follistatin-related protein 3 – biochemical, small-molecule microarray, 635 nm fluorescence, primary screen (AID 1105).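 Further: score merges emission near 667 nm and signal to noise per printed spot across three slides.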 The following applies: FSTL3 binding, higher = more signal.
In experiment [19] the target is Dickkopf-related protein 1 (Homo sapiens) (UniProt O94907). Nature of the experiment: small molecules binding DKK1 protein – biochemical, small-molecule microarray, 635 nm fluorescence scan, primary screen (AID 1106).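 Further: score merges emission near 667 nm with signal to noise over three replicate slides.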 The following applies: higher = more signal.
Experiment [20] concerns Inhibin beta A chain (activin A). Put plainly: small molecules binding activin A – biochemical, small-molecule microarray, 635 nm fluorescence scan, primary screen (AID 1107).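 Further: mouse activin A protein probed at 4.33 µg/mL on printed slides; score merges bound-protein fluorescence near 667 nm with spot signal-to-noise.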 The following applies: INHBA, higher = more signal.

Chain of Torsin-1A-interacting protein 2 (Homo sapiens) (Q8NFQ8 whole entry, looked up): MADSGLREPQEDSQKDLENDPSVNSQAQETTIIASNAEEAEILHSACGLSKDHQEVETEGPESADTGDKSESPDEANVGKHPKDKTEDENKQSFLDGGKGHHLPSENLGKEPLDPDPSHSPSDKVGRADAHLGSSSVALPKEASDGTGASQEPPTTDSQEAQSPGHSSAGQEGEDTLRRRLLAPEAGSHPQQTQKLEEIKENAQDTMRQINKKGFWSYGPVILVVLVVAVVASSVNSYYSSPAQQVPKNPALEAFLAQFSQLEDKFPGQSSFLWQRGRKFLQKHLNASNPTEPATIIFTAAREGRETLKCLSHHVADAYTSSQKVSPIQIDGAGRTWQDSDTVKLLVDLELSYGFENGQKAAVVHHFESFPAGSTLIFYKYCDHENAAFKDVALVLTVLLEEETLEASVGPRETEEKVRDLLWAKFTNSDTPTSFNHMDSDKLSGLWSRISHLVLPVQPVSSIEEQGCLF
Chain of Epidermal growth factor receptor (Homo sapiens) (P00533 whole entry, looked up): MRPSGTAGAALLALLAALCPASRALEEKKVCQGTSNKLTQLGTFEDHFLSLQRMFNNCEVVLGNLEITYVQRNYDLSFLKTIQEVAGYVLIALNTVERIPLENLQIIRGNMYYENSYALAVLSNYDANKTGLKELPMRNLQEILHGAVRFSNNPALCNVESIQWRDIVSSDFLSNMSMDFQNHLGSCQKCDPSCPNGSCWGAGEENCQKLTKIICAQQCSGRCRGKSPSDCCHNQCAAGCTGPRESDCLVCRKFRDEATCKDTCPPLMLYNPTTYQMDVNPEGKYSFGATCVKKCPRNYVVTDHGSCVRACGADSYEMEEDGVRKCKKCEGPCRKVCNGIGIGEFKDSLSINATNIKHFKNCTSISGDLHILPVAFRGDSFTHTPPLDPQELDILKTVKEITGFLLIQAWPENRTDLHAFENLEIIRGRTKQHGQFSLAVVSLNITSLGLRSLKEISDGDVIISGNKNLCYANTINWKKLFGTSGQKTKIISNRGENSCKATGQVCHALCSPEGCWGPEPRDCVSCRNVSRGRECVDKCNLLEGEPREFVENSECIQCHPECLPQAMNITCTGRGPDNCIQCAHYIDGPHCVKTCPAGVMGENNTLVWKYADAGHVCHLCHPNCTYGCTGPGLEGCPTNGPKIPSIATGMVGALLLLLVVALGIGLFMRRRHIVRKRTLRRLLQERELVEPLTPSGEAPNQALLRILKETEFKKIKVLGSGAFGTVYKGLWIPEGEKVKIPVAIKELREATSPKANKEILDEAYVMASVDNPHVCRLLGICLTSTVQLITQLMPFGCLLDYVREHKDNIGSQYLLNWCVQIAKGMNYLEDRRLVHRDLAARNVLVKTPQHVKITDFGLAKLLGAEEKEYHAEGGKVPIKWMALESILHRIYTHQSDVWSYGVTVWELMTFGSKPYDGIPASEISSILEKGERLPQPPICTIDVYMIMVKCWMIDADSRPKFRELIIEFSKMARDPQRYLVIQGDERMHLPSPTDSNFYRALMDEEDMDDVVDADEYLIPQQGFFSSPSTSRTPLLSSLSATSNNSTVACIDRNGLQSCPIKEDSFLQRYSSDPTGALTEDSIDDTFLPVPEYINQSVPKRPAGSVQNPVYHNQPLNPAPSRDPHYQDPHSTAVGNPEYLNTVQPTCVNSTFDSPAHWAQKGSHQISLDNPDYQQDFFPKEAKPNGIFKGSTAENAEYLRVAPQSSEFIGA
Chain of Follistatin-related protein 3 (Homo sapiens) (O95633 whole entry, looked up): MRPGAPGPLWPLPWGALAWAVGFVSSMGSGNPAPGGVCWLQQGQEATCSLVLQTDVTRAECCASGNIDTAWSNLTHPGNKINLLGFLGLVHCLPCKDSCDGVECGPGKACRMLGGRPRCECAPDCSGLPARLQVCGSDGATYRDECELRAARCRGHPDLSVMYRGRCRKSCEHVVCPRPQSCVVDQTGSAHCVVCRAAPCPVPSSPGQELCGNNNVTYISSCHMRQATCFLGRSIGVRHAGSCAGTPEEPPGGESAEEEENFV
Chain of Dickkopf-related protein 1 (Homo sapiens) (O94907 whole entry, looked up): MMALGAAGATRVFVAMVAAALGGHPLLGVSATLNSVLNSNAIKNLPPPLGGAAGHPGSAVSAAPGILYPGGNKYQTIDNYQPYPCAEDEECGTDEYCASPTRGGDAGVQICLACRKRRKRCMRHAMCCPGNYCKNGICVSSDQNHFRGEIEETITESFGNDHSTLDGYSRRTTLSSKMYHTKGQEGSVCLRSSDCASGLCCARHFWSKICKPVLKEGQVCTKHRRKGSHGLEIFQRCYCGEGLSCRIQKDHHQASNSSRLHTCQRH
Chain of Fibroblast growth factor 10 (Homo sapiens) (O15520 whole entry, looked up): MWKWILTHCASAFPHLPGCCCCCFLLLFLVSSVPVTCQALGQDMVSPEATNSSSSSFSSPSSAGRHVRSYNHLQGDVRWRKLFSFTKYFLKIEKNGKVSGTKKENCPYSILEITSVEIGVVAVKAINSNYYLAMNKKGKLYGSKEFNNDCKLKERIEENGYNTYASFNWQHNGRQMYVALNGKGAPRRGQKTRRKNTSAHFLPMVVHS
Chain of Neurogenic locus notch homolog protein 3 (Homo sapiens) (Q9UM47 whole entry, looked up): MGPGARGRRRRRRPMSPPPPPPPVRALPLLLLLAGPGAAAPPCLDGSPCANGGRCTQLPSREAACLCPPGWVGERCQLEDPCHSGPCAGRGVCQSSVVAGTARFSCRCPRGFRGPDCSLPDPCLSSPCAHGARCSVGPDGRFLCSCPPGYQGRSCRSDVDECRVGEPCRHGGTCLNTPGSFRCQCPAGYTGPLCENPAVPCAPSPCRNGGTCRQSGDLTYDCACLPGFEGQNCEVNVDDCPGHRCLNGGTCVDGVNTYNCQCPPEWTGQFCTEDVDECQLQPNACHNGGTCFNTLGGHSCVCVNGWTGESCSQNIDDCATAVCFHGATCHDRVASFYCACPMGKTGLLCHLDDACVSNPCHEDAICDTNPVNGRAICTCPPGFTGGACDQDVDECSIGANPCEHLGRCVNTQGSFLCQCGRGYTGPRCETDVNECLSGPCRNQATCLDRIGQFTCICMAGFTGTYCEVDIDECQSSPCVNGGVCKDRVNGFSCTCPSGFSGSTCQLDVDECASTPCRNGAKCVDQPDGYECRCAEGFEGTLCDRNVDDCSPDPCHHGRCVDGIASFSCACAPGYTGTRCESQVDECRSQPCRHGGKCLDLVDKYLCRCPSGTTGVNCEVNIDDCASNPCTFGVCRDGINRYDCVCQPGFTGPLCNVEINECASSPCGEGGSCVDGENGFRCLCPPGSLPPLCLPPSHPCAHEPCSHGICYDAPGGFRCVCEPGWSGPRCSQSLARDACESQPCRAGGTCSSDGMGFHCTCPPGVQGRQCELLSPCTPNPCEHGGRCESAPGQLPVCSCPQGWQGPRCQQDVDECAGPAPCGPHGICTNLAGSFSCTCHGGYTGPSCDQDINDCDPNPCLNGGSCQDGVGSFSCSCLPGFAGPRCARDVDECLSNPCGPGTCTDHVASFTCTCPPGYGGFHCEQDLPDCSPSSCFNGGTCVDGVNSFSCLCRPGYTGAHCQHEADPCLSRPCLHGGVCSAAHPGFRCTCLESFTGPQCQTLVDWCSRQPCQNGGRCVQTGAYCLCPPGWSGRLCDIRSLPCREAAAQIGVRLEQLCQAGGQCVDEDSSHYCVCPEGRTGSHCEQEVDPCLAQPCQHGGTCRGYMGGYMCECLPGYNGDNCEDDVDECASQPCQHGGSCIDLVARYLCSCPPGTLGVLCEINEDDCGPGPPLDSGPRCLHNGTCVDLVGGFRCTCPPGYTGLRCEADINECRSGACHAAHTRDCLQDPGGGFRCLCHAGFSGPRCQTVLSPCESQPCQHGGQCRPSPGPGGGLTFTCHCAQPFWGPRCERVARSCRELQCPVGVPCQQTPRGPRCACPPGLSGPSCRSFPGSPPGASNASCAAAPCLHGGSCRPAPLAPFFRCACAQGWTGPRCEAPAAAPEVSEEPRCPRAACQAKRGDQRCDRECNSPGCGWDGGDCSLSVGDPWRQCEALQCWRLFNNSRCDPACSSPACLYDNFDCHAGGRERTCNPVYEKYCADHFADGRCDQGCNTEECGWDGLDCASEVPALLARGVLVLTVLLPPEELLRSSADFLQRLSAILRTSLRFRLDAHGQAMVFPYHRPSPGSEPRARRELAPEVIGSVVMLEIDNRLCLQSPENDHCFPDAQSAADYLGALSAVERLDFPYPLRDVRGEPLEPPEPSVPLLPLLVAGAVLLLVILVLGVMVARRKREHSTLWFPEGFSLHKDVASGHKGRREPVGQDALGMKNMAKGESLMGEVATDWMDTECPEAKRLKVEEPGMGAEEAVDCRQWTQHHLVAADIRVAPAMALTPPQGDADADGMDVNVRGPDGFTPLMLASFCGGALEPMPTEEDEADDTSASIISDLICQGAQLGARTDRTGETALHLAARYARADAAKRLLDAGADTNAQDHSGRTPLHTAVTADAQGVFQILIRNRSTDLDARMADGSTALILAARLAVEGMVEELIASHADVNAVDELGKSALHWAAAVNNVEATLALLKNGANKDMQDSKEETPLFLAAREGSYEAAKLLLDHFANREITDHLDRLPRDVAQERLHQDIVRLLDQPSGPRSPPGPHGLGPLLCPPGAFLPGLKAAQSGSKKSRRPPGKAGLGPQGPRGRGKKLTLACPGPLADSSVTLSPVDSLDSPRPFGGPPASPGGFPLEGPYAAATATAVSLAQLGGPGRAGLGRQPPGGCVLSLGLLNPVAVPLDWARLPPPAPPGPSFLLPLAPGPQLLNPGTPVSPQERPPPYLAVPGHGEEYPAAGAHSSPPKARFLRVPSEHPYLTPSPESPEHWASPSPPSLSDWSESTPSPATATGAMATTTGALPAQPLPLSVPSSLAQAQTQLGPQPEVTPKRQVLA

As for `C=CCc1cccc([C@H]2N[C@H](C(=O)O)CC[C@@H]2C)c1`, the composite z-score in experiment [1] was 0.453; in [5], -0.0584; in experiment [7], -0.203; in [8] it was 1.17; in experiment [9] it was 0.245; in experiment [10], -0.0828. For the same compound, the composite z-score in experiment [11] was 0.289; in [12], -0.6; in experiment [13], -0.832; in [15] it was 0.219; in experiment [16], 0.706; in experiment [17], 0.793. Further, the composite z-score was 0.778 in [18], 1.22 in experiment [19] and 1.12 in experiment [20]. For the same compound, the z-score was 0.468 (inactive) in [2]; 0.0843 (inactive) in [3]; 2.04 (inactive) in experiment [4]; 0.271 (inactive) in [6]; -0.704 (inactive) in experiment [14].

Take `O=C(NCc1ccccc1)c1ccc(Br)cc1[N+](=O)[O-]`: the composite z-score in experiment [1] was 0.54; in [5] it was 0.715; in experiment [7], 0.109; in [8], 0.0399; in [9], 0.338; in experiment [10], -0.0353. Moreover, the composite z-score is 0.333 in experiment [11]; -0.261 in experiment [12]; -0.47 in [13]; 0.39 in [15]; 0.215 in experiment [16]; 0.425 in [17]. The composite z-score in experiment [18] was found to be 0.494; in experiment [19], 0.346; in experiment [20], 0.31. Also, the z-score was -1.19 (inactive) in experiment [2]; -1.08 (inactive) in [3]; -0.778 (inactive) in experiment [4]; 0.768 (inactive) in experiment [6]; 0.628 (inactive) in [14].

In the case of `CC(c1ccccc1)C(O)C1C=CC2C(=O)N(C)C(=O)C2N1N(c1ccccc1)c1ccccc1` (stereo not given), the composite z-score is 0.396 in [1]; 1.65 in experiment [5]; 0.424 in [7]; -0.959 in experiment [8]; 0.363 in [9]; -0.0322 in experiment [10]. For the same compound, the composite z-score in experiment [11] is 0.0872; in experiment [12], 1.01; in experiment [13], 1.2; in [15] it was 0.234; in experiment [16], 0.187; in [17] it was -0.451. Besides, the composite z-score in experiment [18] is 0.0656; in [19], -0.623; in experiment [20], 1.41. Also, the z-score in experiment [2] was 0.414 (inactive); in experiment [3], 0.184 (inactive); in experiment [4], 1.27 (inactive); in experiment [6], -1.1 (inactive); in [14], 1.05 (inactive).

For `CO[C@@H]1COC(=O)[C@H](C)NC(=O)CC=C[C@@H](C)[C@H](OC)COC(=O)[C@H](C)NC(=O)CC=C[C@H]1C`, the composite z-score was 0.0529 in experiment [1]; -0.391 in [5]; -0.137 in [7]; 0.705 in experiment [8]; 0.546 in experiment [9]; -0.121 in experiment [10]. Moreover, the composite z-score was 0.343 in experiment [11]; -0.58 in experiment [12]; -0.717 in [13]; 0.43 in experiment [15]; 0.57 in [16]; 0.55 in experiment [17]. Besides, the composite z-score in experiment [18] amounted to 0.66; in experiment [19], 0.503; in experiment [20] it was 0.136. For the same compound, the z-score in experiment [2] is 0.611 (inactive); in experiment [3], -0.76 (inactive); in experiment [4] it was 0.0943 (inactive); in experiment [6] it was 0.485 (inactive); in experiment [14] it was -0.415 (inactive).

For the compound `COc1ccc([Si](C)(C)[C@H]2[C@H](CCO)O[C@@]3(C(=O)N(Cc4ccccc4)c4ccc(N5C(=O)c6cccc7cccc5c67)cc43)[C@@H]2C)cc1`, the composite z-score in [1] was 0.491; in experiment [5], 1.12; in experiment [7], -0.225; in [8], -0.453; in [9], -0.203; in experiment [10] it was -0.218. Moreover, the composite z-score in experiment [11] is 0.0883; in experiment [12] it was 0.153; in [13] it was 0.633; in experiment [15] it was -0.558; in [16], -0.636; in experiment [17], -0.835. The composite z-score in experiment [18] is -0.574; in experiment [19] it was -0.784; in experiment [20], 0.629. Further, the z-score is 1.05 (inactive) in experiment [2]; 1.11 (inactive) in [3]; 33 (active) in [4]; 1.97 (inactive) in experiment [6]; -1.1 (inactive) in experiment [14].
